For part of these data: Potency and affinity values are given separately. Active and inactive are the calls of the source. Unless noted, no rule for the calls is given here.
What was measured:
[1] = antimalarial activity against Dd2 strain (AID 2302;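 active = growth inhibition above 50% at the single 2 µM test dose, taken to imply half-maximal potency below 2 µM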;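 also: 0% = DMSO untreated growth and 100% = chloroquine plus artemisinin killed control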); conditions: P. falciparum Dd2 in RBCs, LDH growth readout, 72 h; at 2 µM; active compounds read high
[2] = human hepatoma cell viability loss – ATP luminescence, cytotoxicity control for P. falciparum antimalarial project, primary screen (AID 2303;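 active = inhibition above 50%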;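 also: 0% = DMSO wells and 100% = digitonin-killed cells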); conditions: HepG2 viability, 24-48 h, at 10 µM, active compounds read high
[3] = biological target: L-lactate dehydrogenase (Plasmodium falciparum (isolate CDC / Honduras)) (UniProt Q27743); test: PfLDH activity inhibition – cell lysate, 3D7 strain, counter-screen for P. falciparum growth inhibition project (AID 2304);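 also: 0% = vehicle and 100% = reference inhibitor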; conditions: P. falciparum 3D7 crude extract, LDH APAD/NBT absorbance; at 2 µM; active compounds read high
[4] = inhibition of 3D7 malaria parasite growth – strain 3D7 (AID 2306);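 also: 0% = DMSO wells and 100% = chloroquine plus artemisinin control wells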; conditions: P. falciparum 3D7 erythrocytic growth, LDH absorbance, 72 h; at 2 µM; active compounds read high
[5] = biological target: Calcium-dependent protein kinase 1 (Plasmodium falciparum (isolate 3D7)) (UniProt P62344); test: PfCDPK1 kinase inhibitors, biochemical, TCAMS library (AID 1159585; cut-off not given, nearly all actives have IC50 up to about 0.98 µM;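 also: inhibitors leave more ATP so luminescence rises with inhibition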); conditions: recombinant PfCDPK1, Kinase-Glo ATP depletion luminescence
[6] = biological target: Plasmodium falciparum protein kinase 6 (PK6, PF3D7_1337100) (UniProt Q8IDW1); test: PfPK6 kinase inhibitors, biochemical, TCAMS library (AID 1159586); conditions: recombinant PfPK6, Kinase-Glo ATP depletion luminescence
[7] = biological target: Protein kinase 7 (PK7), Plasmodium falciparum 3D7 (PF3D7_0213400) (UniProt Q7YTF7); test: inhibition of Plasmodium PK7 catalytic activity – biochemical, TCAMS antimalarial set, Kinase-Glo luminescence (AID 1159587); conditions: recombinant PfPK7, Kinase-Glo ATP depletion luminescence
[8] = biological target: Calcium-dependent protein kinase 4 (Plasmodium falciparum (isolate 3D7)) (UniProt Q8IBS5); test: PfCDPK4 kinase inhibitors, biochemical, TCAMS library (AID 1159588; cut-off not given, nearly all actives have IC50 up to about 0.91 µM); conditions: recombinant PfCDPK4, Kinase-Glo ATP depletion luminescence
Calcium-dependent protein kinase 4 (Plasmodium falciparum (isolate 3D7)), sequence (Q8IBS5 whole entry, looked up): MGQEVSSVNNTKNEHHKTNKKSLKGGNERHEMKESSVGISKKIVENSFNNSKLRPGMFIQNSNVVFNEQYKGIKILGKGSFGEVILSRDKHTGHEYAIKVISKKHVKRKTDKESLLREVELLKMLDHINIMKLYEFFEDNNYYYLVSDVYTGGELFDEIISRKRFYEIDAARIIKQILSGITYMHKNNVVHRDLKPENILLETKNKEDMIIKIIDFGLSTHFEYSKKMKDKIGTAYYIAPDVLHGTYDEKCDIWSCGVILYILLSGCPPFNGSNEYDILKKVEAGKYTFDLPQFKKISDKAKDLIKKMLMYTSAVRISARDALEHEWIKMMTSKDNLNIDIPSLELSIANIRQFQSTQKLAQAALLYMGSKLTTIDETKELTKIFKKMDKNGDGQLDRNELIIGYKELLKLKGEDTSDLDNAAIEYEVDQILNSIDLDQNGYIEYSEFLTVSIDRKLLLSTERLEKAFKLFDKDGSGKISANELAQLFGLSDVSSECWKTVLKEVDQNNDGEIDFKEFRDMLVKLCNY

L-lactate dehydrogenase (Plasmodium falciparum (isolate CDC / Honduras)), sequence (Q27743 whole entry, looked up): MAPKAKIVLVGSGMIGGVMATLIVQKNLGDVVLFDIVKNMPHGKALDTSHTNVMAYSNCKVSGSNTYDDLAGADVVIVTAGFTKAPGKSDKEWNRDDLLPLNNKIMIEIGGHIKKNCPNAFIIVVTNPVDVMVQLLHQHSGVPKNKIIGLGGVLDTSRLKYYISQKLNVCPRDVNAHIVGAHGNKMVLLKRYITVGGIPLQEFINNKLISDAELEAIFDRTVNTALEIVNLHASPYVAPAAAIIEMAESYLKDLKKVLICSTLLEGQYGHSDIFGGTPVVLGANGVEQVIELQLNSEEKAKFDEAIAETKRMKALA
Plasmodium falciparum protein kinase 6 (PK6, PF3D7_1337100), sequence (Q8IDW1 1-305): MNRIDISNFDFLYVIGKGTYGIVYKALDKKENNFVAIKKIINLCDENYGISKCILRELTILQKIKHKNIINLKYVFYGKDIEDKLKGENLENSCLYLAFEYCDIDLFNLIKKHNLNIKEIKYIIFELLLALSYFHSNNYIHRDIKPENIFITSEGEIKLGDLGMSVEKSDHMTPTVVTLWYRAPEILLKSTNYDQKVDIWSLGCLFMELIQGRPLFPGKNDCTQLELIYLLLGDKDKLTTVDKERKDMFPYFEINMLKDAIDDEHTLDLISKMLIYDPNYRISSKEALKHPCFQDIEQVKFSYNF
Protein kinase 7 (PK7), Plasmodium falciparum 3D7 (PF3D7_0213400), sequence (Q7YTF7 1-343): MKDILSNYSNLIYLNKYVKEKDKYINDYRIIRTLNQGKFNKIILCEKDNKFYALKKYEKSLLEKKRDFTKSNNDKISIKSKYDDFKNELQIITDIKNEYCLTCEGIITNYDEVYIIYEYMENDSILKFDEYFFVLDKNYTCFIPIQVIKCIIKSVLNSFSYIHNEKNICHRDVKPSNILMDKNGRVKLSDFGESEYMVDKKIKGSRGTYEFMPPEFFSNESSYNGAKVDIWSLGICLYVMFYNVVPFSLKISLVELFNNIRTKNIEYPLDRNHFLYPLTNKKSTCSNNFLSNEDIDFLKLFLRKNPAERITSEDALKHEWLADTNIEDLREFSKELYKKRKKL
Calcium-dependent protein kinase 1 (Plasmodium falciparum (isolate 3D7)), sequence (P62344 whole entry, looked up): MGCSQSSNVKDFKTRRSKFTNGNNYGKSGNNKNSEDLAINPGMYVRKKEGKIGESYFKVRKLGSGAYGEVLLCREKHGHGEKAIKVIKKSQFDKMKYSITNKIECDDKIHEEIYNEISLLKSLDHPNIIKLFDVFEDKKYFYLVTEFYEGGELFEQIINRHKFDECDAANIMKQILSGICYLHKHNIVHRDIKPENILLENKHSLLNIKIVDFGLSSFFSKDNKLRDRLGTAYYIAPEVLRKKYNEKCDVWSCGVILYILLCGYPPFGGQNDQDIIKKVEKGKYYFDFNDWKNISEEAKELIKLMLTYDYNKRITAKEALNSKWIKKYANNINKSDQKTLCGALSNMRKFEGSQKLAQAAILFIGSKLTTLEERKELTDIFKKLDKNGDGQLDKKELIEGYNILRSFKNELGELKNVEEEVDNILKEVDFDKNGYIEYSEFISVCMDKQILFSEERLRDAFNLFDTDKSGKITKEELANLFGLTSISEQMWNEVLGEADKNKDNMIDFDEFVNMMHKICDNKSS

CN(C)Cc1ccc(-c2cccc(NC(=O)c3ccc(Cl)cc3)c2)cc1
inactive: growth inhibition [1] 13% | inhibition [2] 24% | inhibition [3] 3% | outcome [5] | outcome [6] | outcome [7] | outcome [8]
active: growth inhibition [4] 94%

O=C(NC1CCCCN(Cc2ccccc2O)C1)c1cc(F)cc(F)c1 (configuration not stated)
active: growth inhibition [1] 52% | growth inhibition [4] 89%
inactive: inhibition [2] 7% | inhibition [3] 0% | outcome [5] | outcome [6] | outcome [7] | outcome [8]

COc1ccc2nccc([C@@H](O)CN3CCC(NCCOc4ccccc4C(F)(F)F)CC3)c2c1
inactive: inhibition [2] 2% | inhibition [3] -5% | outcome [5] | outcome [6] | outcome [7] | outcome [8]
active: growth inhibition [1] 95% | growth inhibition [4] 98%

CCn1c2c(c(=N)c3ccccc31)CCC2
inactive: inhibition [2] 11% | inhibition [3] 8% | outcome [5] | outcome [6] | outcome [7] | outcome [8]
active: growth inhibition [1] 61% | growth inhibition [4] 83%

COc1ccccc1CCNc1nc(C)cc(N[C@@H](CC(C)C)C(=O)NCCc2ccccc2)n1
active: growth inhibition [1] 81% | growth inhibition [4] 97%
inactive: inhibition [2] 12% | inhibition [3] -2% | outcome [5] | outcome [6] | outcome [7] | outcome [8]

c1ccc2c(NCCCCCCCCCNc3ccnc4ccccc34)ccnc2c1
inactive: inhibition [3] -3% | outcome [5] | outcome [6] | outcome [7] | outcome [8]
active: growth inhibition [1] 100% | inhibition [2] 57% | growth inhibition [4] 101%

O=C1CN(C(=O)CCC2CCCC2)C(c2ccc(F)cc2)c2cc(F)ccc2N1 (configuration not stated)
active: growth inhibition [1] 75% | growth inhibition [4] 100%
inactive: inhibition [2] 12% | inhibition [3] -5% | outcome [5] | outcome [6] | outcome [7] | outcome [8]

Fc1cccc(Nc2nc(NCc3ccc4ccsc4c3)nc(Nc3cccc(F)c3)n2)c1
inactive: growth inhibition [1] 11% | inhibition [2] -2% | inhibition [3] -1% | outcome [5] | outcome [6] | outcome [7] | outcome [8]
active: growth inhibition [4] 94%

COc1ccc2nccc([C@@H](O)CN3CCC(NC(=O)c4[nH]c5ccccc5c4-c4ccccc4)CC3)c2c1
inactive: inhibition [2] 18% | inhibition [3] 0% | outcome [5] | outcome [6] | outcome [7] | outcome [8]
active: growth inhibition [1] 68% | growth inhibition [4] 96%

O=C(NC(=S)NCc1ccncc1)c1ccccc1
inactive: growth inhibition [1] -3% | inhibition [2] -7% | inhibition [3] 1% | outcome [5] | outcome [6] | outcome [7] | outcome [8]
active: growth inhibition [4] 94%

CC(CN(C)C)C(=O)Nc1cccc(-c2ccc(-c3nc4ccc(C(F)(F)F)cc4[nH]3)cc2)c1 (configuration not stated)
inactive: inhibition [2] 26% | inhibition [3] -2% | outcome [5] | outcome [6] | outcome [7] | outcome [8]
active: growth inhibition [1] 97% | growth inhibition [4] 99%

CC1CN(Cc2ccc(-c3cccc(-c4nc5ccc(F)cc5[nH]4)c3)cc2)CC(C)O1 (configuration not stated)
active: growth inhibition [4] 93%
inactive: growth inhibition [1] 20% | inhibition [2] 28% | inhibition [3] -3% | outcome [5] | outcome [6] | outcome [7] | outcome [8]

Oc1ccc(CCNc2nc(NCc3ccccc3-c3cccc(Cl)c3)nc(N3CCNCC3)n2)cc1
active: growth inhibition [4] 84%
inactive: growth inhibition [1] 11% | inhibition [2] 15% | inhibition [3] -3% | outcome [5] | outcome [6] | outcome [7] | outcome [8]

NCC1CCCN1Cc1ccc(-c2cccc(-c3nc4ccc(F)cc4[nH]3)c2)cc1 (configuration not stated)
active: growth inhibition [4] 100%
inactive: growth inhibition [1] 31% | inhibition [2] 38% | inhibition [3] 4% | outcome [5] | outcome [6] | outcome [7] | outcome [8]

NC(N)=NN=Cc1c2ccccc2c(Cl)c2c(Cl)cccc12
active: growth inhibition [1] 72% | inhibition [2] 71% | growth inhibition [4] 91%
inactive: inhibition [3] -3% | outcome [5] | outcome [6] | outcome [7] | outcome [8]

Cc1ccccc1C1CCN(C2CCC(NC(=O)c3ccc(-c4cc(C(F)(F)F)nn4C)s3)CC2)CC1 (configuration not stated)
inactive: inhibition [2] 42% | inhibition [3] -2% | outcome [5] | outcome [6] | outcome [7] | outcome [8]
active: growth inhibition [1] 68% | growth inhibition [4] 98%

COc1cc(NC(=O)c2cccc([N+](=O)[O-])c2)cc(S(=O)(=O)c2ccc(Cl)cc2)c1
active: growth inhibition [4] 88%
inactive: growth inhibition [1] 23% | inhibition [2] -12% | inhibition [3] -3% | outcome [5] | outcome [6] | outcome [7] | outcome [8]

O=C(Nc1cccc(C(F)(F)F)c1)c1cccc(S(=O)(=O)NCC2CCCN(CC3CCCCC3)C2)c1 (configuration not stated)
active: growth inhibition [4] 99%
inactive: growth inhibition [1] 11% | inhibition [2] 17% | inhibition [3] -1% | outcome [5] | outcome [6] | outcome [7] | outcome [8]

CCN(CC)CCN(Cc1ccc(-c2ccc(C(F)(F)F)cc2)cc1)C(=O)Cn1c(CCc2cccc(F)c2F)nc(=O)c2cccnc21
active: growth inhibition [1] 89% | inhibition [2] 75% | growth inhibition [4] 101%
inactive: inhibition [3] 2% | outcome [5] | outcome [6] | outcome [7] | outcome [8]

O=C(COc1ccc(Cl)c(Cl)c1)NCCCCCN1CCCN(C(=O)Nc2ccc(Cl)c(Cl)c2)CC1
active: growth inhibition [4] 93%
inactive: growth inhibition [1] 7% | inhibition [2] 29% | inhibition [3] 3% | outcome [5] | outcome [6] | outcome [7] | outcome [8]

CS(=O)(=O)Nc1ccc(OCCCCCCOc2ccc(NS(C)(=O)=O)cc2)cc1
active: growth inhibition [1] 82% | growth inhibition [4] 93%
inactive: inhibition [2] 3% | inhibition [3] 4% | outcome [5] | outcome [6] | outcome [7] | outcome [8]

COc1cccc(NC(=O)Nc2cc(-c3ccc4[nH]ncc4c3)cc3c2CNC3=O)c1
inactive: inhibition [2] 3% | inhibition [3] 5% | outcome [5] | outcome [6] | outcome [7] | outcome [8]
active: growth inhibition [1] 100% | growth inhibition [4] 98%

N#Cc1ccc(CN2CCC(Oc3ccc(NC(=O)c4ccccc4)cc3Cl)CC2)cc1
inactive: inhibition [2] 21% | inhibition [3] 1% | outcome [5] | outcome [6] | outcome [7] | outcome [8]
active: growth inhibition [1] 65% | growth inhibition [4] 84%

CCc1cn2c3c(cc(C(=O)N[C@@H](Cc4ccccc4)[C@H](O)CN[C@@H](C)CC)cc13)N(C)S(=O)(=O)CC2
active: growth inhibition [1] 98% | growth inhibition [4] 99%
inactive: inhibition [2] 2% | inhibition [3] -2% | outcome [5] | outcome [6] | outcome [7] | outcome [8]

COc1ccc(-c2cccc(NC(=O)c3cccc(C#N)c3)c2)cc1CN(C)CCN(C)C
active: growth inhibition [4] 99%
inactive: growth inhibition [1] 21% | inhibition [2] -5% | inhibition [3] 3% | outcome [5] | outcome [6] | outcome [7] | outcome [8]

O=C1C([N+](=O)[O-])=C(O)c2cccc(F)c21
active: growth inhibition [4] 95%
inactive: growth inhibition [1] 13% | inhibition [2] 9% | inhibition [3] 0% | outcome [5] | outcome [6] | outcome [7] | outcome [8]

CN1CCN(c2ccc(-c3cc(-c4ccncc4)c(-c4ccc(Cl)c(O)c4)o3)cc2)CC1
inactive: inhibition [2] -13% | inhibition [3] -4% | outcome [5] | outcome [6] | outcome [7] | outcome [8]
active: growth inhibition [1] 98% | growth inhibition [4] 101%

O=C(/C=C/c1ccc(Cl)cc1)NCCCCCN1CCN(C(=O)Nc2ccc(Cl)c(C(F)(F)F)c2)CC1
inactive: growth inhibition [1] 5% | inhibition [2] 18% | inhibition [3] 8% | outcome [5] | outcome [6] | outcome [7] | outcome [8]
active: growth inhibition [4] 94%

Cc1ccc2nc(C)cc(NN=Cc3cccc(F)c3)c2c1
inactive: inhibition [2] 6% | inhibition [3] -1% | outcome [5] | outcome [6] | outcome [7] | outcome [8]
active: growth inhibition [1] 99% | growth inhibition [4] 99%

CCCc1ccc(-c2csc(NC(=O)c3ccc([N+](=O)[O-])o3)n2)cc1
inactive: growth inhibition [1] 13% | inhibition [3] 4% | outcome [5] | outcome [6] | outcome [7] | outcome [8]
active: inhibition [2] 72% | growth inhibition [4] 85%

COc1nc2c(N3CCN(CCNCc4ccc5c(n4)NC(=O)CS5)CC3)ccnc2cc1F
inactive: inhibition [2] 18% | inhibition [3] -6% | outcome [5] | outcome [6] | outcome [7] | outcome [8]
active: growth inhibition [1] 96% | growth inhibition [4] 101%

CCOc1ccc2c(NN=Cc3ccccn3)cc(C)nc2c1
active: growth inhibition [4] 98%
inactive: growth inhibition [1] 1% | inhibition [2] 19% | inhibition [3] -3% | outcome [5] | outcome [6] | outcome [7] | outcome [8]

O=S(=O)(Nc1ccc(CCN2CCC(N3CCCCC3)CC2)cc1)c1cccc(C(F)(F)F)c1
active: growth inhibition [4] 101%
inactive: growth inhibition [1] 15% | inhibition [2] 20% | inhibition [3] -3% | outcome [5] | outcome [6] | outcome [7] | outcome [8]

O=C(NCC(CCCN1CCC(c2c[nH]c3ccccc23)CC1)c1ccccc1)Nc1ccc(Cl)c(Cl)c1 (configuration not stated)
inactive: inhibition [2] 38% | inhibition [3] 1% | outcome [5] | outcome [6] | outcome [7] | outcome [8]
active: growth inhibition [1] 64% | growth inhibition [4] 101%

O=C(Nc1cc(C(F)(F)F)cc(C(F)(F)F)c1)NC(CCCN1CCC2(CC1)OCc1ccccc12)c1ccc(Cl)c(Cl)c1 (configuration not stated)
active: growth inhibition [1] 87% | growth inhibition [4] 94%
inactive: inhibition [2] 26% | inhibition [3] 2% | outcome [5] | outcome [6] | outcome [7] | outcome [8]

O=C(O)c1ccc(-c2c[nH]c3ncc(-c4ccc(Cl)cc4)cc23)cc1
active: growth inhibition [1] 99% | growth inhibition [4] 97%
inactive: inhibition [2] 39% | inhibition [3] 7% | outcome [5] | outcome [6] | outcome [7] | outcome [8]

O=C(Nc1cccc(-c2ccc(-c3nc4ccc(F)cc4[nH]3)s2)c1)c1ccncc1
inactive: growth inhibition [1] 29% | inhibition [3] -8% | outcome [5] | outcome [6] | outcome [7] | outcome [8]
active: inhibition [2] 74% | growth inhibition [4] 96%

COc1ccccc1C1CCN(CCCCNC(=O)c2ccc(/C=C/c3cc(Cl)cc(Cl)c3)cc2)CC1
inactive: growth inhibition [1] 30% | inhibition [2] 36% | inhibition [3] 9% | outcome [5] | outcome [6] | outcome [7] | outcome [8]
active: growth inhibition [4] 96%

CCCCc1cc(NCc2ccncc2)nc(Nc2cccc(OC)c2)n1
active: growth inhibition [1] 56% | growth inhibition [4] 101%
inactive: inhibition [2] 41% | inhibition [3] -5% | outcome [5] | outcome [6] | outcome [7] | outcome [8]

From PubChem BioAssay
